# Test results published in PubChem BioAssay AID1347076 (National Center for Advancing Translational Sciences (NCATS), 2019).
# Among all 400,000 compounds or so, about 13,000 (3.2%) were called active. Roughly 18% stayed inconclusive and do not appear here. Calls follow the shape of the dose curve; as a rule, active = well fitted cell-killing curve with a large enough effect; inconclusive = small, poorly fitted or top-dose-only effect, or effect the other way; inactive = flat fitted curve, though single readings scatter. The entries come from a sample that favours actives as a whole. Entries that show only a call come without a potency.
# Assay: qHTS assay for MDR1-selective chemotherapeutics: Primary screen using the drug-selected MDR subline cells KB-V1; also: nearly all actives have a fitted effect of over 60% in size
# Conditions: KB-V1 MDR cells viability, CellTiter-Glo, 72 h; series mostly up to 46.1 µM
# Method in brief: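 Luminescent ATP read-out (CellTiter-Glo, 10 min) measures survival of drug-selected KB-V1 MDR cells after 72 h, 37 degrees C compound exposure. Medium: phenol-red-free DMEM, 10% FBS. Values from fitted concentration-response curves.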
# Potency is read from the fitted curve at half-maximal effect.
row,Structure (SMILES),Potency
1,O=[N+]([O-])c1ccc2[nH]c3c(c2c1)CCCC3O (stereo unspecified),20.6 µM (active)
2,Fc1ccc(-n2c(Cc3ccccc3)nnc2SCc2nc(-c3ccc(Cl)cc3)no2)cc1,14.6 µM (active)
3,CC(=O)c1cccc(-c2cnc3c(NC=O)cc(-c4cccc(C(=O)N(C)C)c4)cn23)c1,inactive
4,C[C@@H]1CN([C@H](C)CO)C(=O)c2cc(-c3ccc(F)cc3)cnc2O[C@H]1CN(C)C(=O)c1ccc(F)cc1,inactive
5,COc1cc(C(=O)OC(C)C(=O)NCC2CCCCC2)cc(NC(=O)c2ccco2)c1OC (stereo unspecified),20.6 µM (active)
6,COC(=O)c1ccccc1N=NNc1ccc([N+](=O)[O-])cc1,inactive
7,CCN(CC)C(=O)C1=C(C)N(Cc2ccc(F)cc2)C(=O)C(CC(=O)NCc2cccc3ccccc23)C1 (stereo unspecified),inactive
8,Cn1cnc(S(=O)(=O)N2C[C@@H](O)COC[C@@H]3O[C@H](CC(=O)NC4CCC4)CC[C@H]32)c1,inactive
9,Cc1ccc(-c2ccc(CN3C(C(C)C)C(=O)N(Cc4cn(CCC5OCCCO5)nn4)CCS3(=O)=O)cc2)cc1 (stereo unspecified),inactive
10,Oc1ccccc1-c1nc(/C=C/c2ccc(F)cc2)no1,inactive
11,Cc1c(NC(=S)NCc2ccc(F)cc2)cccc1[N+](=O)[O-],inactive
12,O=C(Nc1ccccc1C(=O)N1CCCCCC1)c1ccccc1Cl,inactive
13,CC1CC(NC(=S)N(C)C)CC(C)(C)C1 (stereo unspecified),inactive
14,CC(C)C[C@H]1CNC(=S)N1C[C@H]1CCCN1C[C@H](Cc1ccc(O)cc1)N1C[C@H](Cc2ccc(O)cc2)N(CC2CCCCC2)C1=S,inactive
15,O=C(NCc1ccc(F)cc1)c1cc(C2CCCCN2C(=O)c2ccccn2)on1 (stereo unspecified),inactive
16,CCOC(=O)N1CCN(C(c2cccnc2)c2ccc3cccnc3c2O)CC1 (stereo unspecified),16.4 µM (active)
17,Cc1ccccc1Cn1nc(C)c(NC(=O)c2cc(-c3ccc(F)cc3)on2)c1C,inactive
18,O=C(O)C1=C(C(=O)O)C2CCC1C2,inactive
19,COc1ccc(CN2C(=O)C(CC(=O)NCCCCc3ccccc3)CC(C(=O)N3CCOCC3)=C2C)cc1 (stereo unspecified),inactive
20,O=C(NC1CCCCCCC1)c1cccs1,inactive
21,COCCn1cnnc1SCC(=O)Nc1cccc(S(=O)(=O)N2CCCCC2)c1,inactive

row,Structure (SMILES),Potency
1,CC(C)(C)c1ccc(C(=O)NNC(=O)Cc2ccccc2)cc1,inactive
2,CN(C)C(CNC(=O)c1cc2ccccc2o1)c1ccccc1 (stereo unspecified),16.4 µM (active)
3,COc1ccc(C(=O)C(OP(=O)(OC)OC)c2ccccc2OC)cc1 (stereo unspecified),inactive
4,Cc1ccc(-c2noc(CSc3nnc(-c4ccccc4)n3C)n2)cc1,inactive
5,C[C@@H]1CN([C@@H](C)CO)C(=O)c2cc(Br)cnc2O[C@@H]1CN(C)C(=O)C1CCCCC1,inactive
6,COc1cc(Cl)c(C)cc1Nc1nnc(-n2nc(C)cc2C)c2ccccc12,inactive
7,CCCN(CCC)S(=O)(=O)c1cc2c(cc1Br)CCN2C(=O)CC,inactive
8,CCc1cc2c(NC3CCCC3)ncnc2s1,inactive
9,O=C(NCC1COc2ccccc2O1)C1(c2ccccc2)CCCC1 (stereo unspecified),inactive
10,O=c1cc(CCl)nc2scc(-c3ccccc3)n12,inactive
11,CC(C)Cn1c(=O)c2ccccc2n2c(-c3cccc(Cl)c3)nnc12,inactive
12,CCCCC(CCCC)c1ccc(C=Nc2ccc(/C=C/c3ccnc4ccccc34)cc2)cc1,inactive
13,Cc1ccc(S(=O)(=O)N(Cc2cc3ccccc3[nH]c2=O)CC2CCCO2)cc1 (stereo unspecified),inactive
14,Cc1cc2c(cc1C)NC(c1ccccn1)C1=C(CC(C)(C)CC1=O)N2 (stereo unspecified),inactive
15,Fc1ccc(CSc2nnc(-c3cc4c(s3)-c3ccccc3CC4)o2)cc1,20.6 µM (active)
16,CC(=O)c1cccc(NC(=O)[C@@H](NC(N)=O)C(C)C)c1,inactive
17,CN(C)c1ccc(C(CNS(=O)(=O)c2cc(F)ccc2F)N2CCOCC2)cc1 (stereo unspecified),inactive
18,O=C(NCc1cccnc1)c1cccnc1Sc1ccc(Cl)cc1,18.4 µM (active)
19,O=c1c(-c2cccc(Cl)c2)c[nH]n1-c1ccccc1,inactive
20,C=CCn1c(SCC(=O)NCc2ccccc2)nnc1-c1cc(Br)ccc1O,11.6 µM (active)
21,CC1(C(=O)NS(=O)(=O)c2cccc(F)c2)CCN1C(=O)c1cccc2ccccc12 (stereo unspecified),inactive

row,Structure (SMILES),Potency
1,Cc1ccc(NC(=O)/C(=C/c2ccc([N+](=O)[O-])cc2)NC(=O)c2ccccc2)cc1,inactive
2,Cc1ccc(C)c(S(=O)(=O)N2CCN(c3ncnc4sccc34)CC2)c1,7.31 µM (active)
3,N=c1c2c3c(sc2nc2n1CCCCC2)CCCC3,inactive
4,Cc1ccc(O)c(CNc2nc3ccccc3n2C)c1,16.4 µM (active)
5,O=C(Nc1cc(S(=O)(=O)N2CCCCC2)ccc1Cl)C1COc2ccccc2O1 (stereo unspecified),14.6 µM (active)
6,CCOC(=O)c1nn(-c2cccc(C)c2)cc1C(=O)c1ccccc1,14.6 µM (active)
7,C[C@H](CO)N1C[C@H](C)[C@H](CN(C)C(=O)Nc2ccc3c(c2)OCO3)Oc2ncc(Br)cc2C1=O,inactive
8,Cn1c(-c2ccc(F)cc2)cnc1SCC(=O)NCc1ccco1,inactive
9,Clc1ccc(-c2nnc(SCc3nc4ccccc4s3)o2)cc1,inactive
10,CC(=O)c1ccc(NC(=O)CSc2nc(-c3ccccc3F)nc3c2c(=O)n(C)c(=O)n3C)cc1,inactive
11,CSc1n[nH]c(-c2ccco2)n1,inactive
12,CCc1nc2c(OCc3ccc(C(=O)OC)cc3)cccn2c1N(C)C(=O)C(C)C,inactive
13,COC(=O)c1ccccc1NS(=O)(=O)c1ccc2c(c1)CCCN2C(C)=O,inactive
14,CC1(C)C=Cc2c(ccc(C(=O)/C=C/c3ccccc3)c2O)O1,inactive
15,Cc1ccccc1Nc1nc(N)nc(CSc2ccccc2)n1,inactive
16,Nc1c(C(=O)NCc2ccccc2)nnn1Cc1cccc(Cl)c1,9.2 µM (active)
17,Cc1cccc2nc(CSc3nc4[nH]ncc4c(=O)n3-c3cccc(Cl)c3)cc(=O)n12,23.1 µM (active)
18,COCc1cccc(-c2csc(C(O)c3ccc(F)cc3)n2)c1 (stereo unspecified),inactive
19,CCOC(=O)c1cc(-c2ccccc2)n(-c2cccc(C(=O)Nc3cc(OC)cc(OC)c3)c2)c1C,inactive
